In PubChem BioAssay AID1625 (Sanford-Burnham Center for Chemical Genomics, 2009):
Out of some 190,000 compounds screened, about 570 (0.3%) were called active.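 How the source made its calls: active means z-score above 3 at 5 µM with at least 500 cells counted in the well; inconclusive means wells under 500 cells, flagged as cytotoxic or low count; inactive means the rest.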 Only a selection was taken, and actives are over-represented in it overall.

Assay: up-regulation of insulin promoter-GFP reporter – imaging, high-content screening, mouse beta cells (AID 1625);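 on cell count: total cells summed across four imaged fields per well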
Settings: MIN6 insulin promoter-GFP reporter, at 5 µM; cell count: measured here: cytotoxicity, nuclei count; z-score: stronger effect = higher value
In the case of `CC(=O)N1N=C(c2ccncc2)OC1(Cc1ccccc1)Cc1ccccc1`, the cell count is reported as 1090 cells and the z-score is reported as 0.04 (inactive). In the case of `Cc1cc(C)c2[nH]c(=O)c(CN(Cc3ccccc3)C(=S)NCCCN(C)C)cc2c1`, the cell count is reported as 1260 cells and the z-score is reported as -0.25 (inactive). In the case of `COC(=O)c1cc(C)sc1NC(=O)CC1Nc2ccccc2NC1=O` (stereo not drawn), the cell count is reported as 1110 cells and the z-score is reported as 2.17 (inactive). In the case of `Cc1ccc(C(=O)NC(=S)NCc2cccnc2)cc1`, the cell count is reported as 1660 cells and the z-score is reported as 1.63 (inactive). With `CCc1ccc(S(=O)(=O)Nc2ccc(C)c(NS(C)(=O)=O)c2)cc1` the cell count was 1030 cells and the z-score was 0.6 (inactive). In the case of `CC(C)(C)c1ccc(CCC2OCC(CN3CCOCC3)O2)cc1` (stereo not drawn), the cell count is reported as 1070 cells and the z-score is reported as -0.91 (inactive). In the case of `Cc1cccc(-n2c(C)cc(/C=N/NC(N)=S)c2C)c1`, the cell count is reported as 1370 cells and the z-score is reported as 0.39 (inactive). In the case of `O=C(NCc1ccc(F)cc1)C1CCC(CNc2c(N3CCOCC3)c(=O)c2=O)CC1` (stereo not drawn), the cell count is reported as 1000 cells and the z-score is reported as -0.88 (inactive). In the case of `O=S(=O)(c1ccc(Cl)cc1)N1CCCN(c2ccc(C(F)(F)F)cn2)CC1`, the cell count is reported as 1100 cells and the z-score is reported as -0.98 (inactive). For `O=C(COC(=O)C12CC3CC(CC(O)(C3)C1)C2)NC12CC3CC(CC(C3)C1)C2`, the cell count was 1360 cells and the z-score was -1.25 (inactive). For `O=C(Nc1ccc(Cl)cc1)/C(=C1\CCCN1)[N+](=O)[O-]`, the cell count was 1400 cells and the z-score was 0.56 (inactive). In the case of `O=C(CCN1C(=O)/C(=C/c2cccs2)SC1=S)NNC(=O)c1cccc(O)c1`, the cell count is reported as 1100 cells and the z-score is reported as 3.43 (active). For `CN(c1ccccc1)c1ccc(/C=c2\s/c(=C(/C#N)C(=O)C(C)(C)C)n(Cc3ccco3)c2=O)cc1`, the cell count was 1460 cells and the z-score was 12.8 (active). With `Cc1cc2nc3c(=O)n(Cc4ccccc4)c(=O)[nH]c3nc2cc1N` the cell count was 1490 cells and the z-score was 12.1 (active). With `O=C(CN1CCN(Cc2ccccc2)CC1)NC(c1ccccc1)c1ccccc1` the cell count was 847 cells and the z-score was 0.25 (inactive). For `Clc1ccc2nc(-c3ccccc3)nc(C(Cl)Cl)c2c1`, the cell count was 892 cells and the z-score was -0.12 (inactive). In the case of `O=C(COC(=O)/C=C/c1ccc2c(c1)OCO2)NC1CCS(=O)(=O)C1` (stereo not drawn), the cell count is reported as 933 cells and the z-score is reported as -0.06 (inactive). For `CC(C)(C)c1cc(C(=O)NCc2cccnc2)ccn1`, the cell count was 1480 cells and the z-score was 4.34 (active). In the case of `CCOc1ccc(C2C(C(=O)O)c3ccccc3C(=O)N2CCN2CCOCC2)cc1` (stereo not drawn), the cell count is reported as 1350 cells and the z-score is reported as 4.94 (active). In the case of `CCOC(=O)CN(C(=O)COc1nc(-c2ccccc2)cc(C)c1C#N)c1ccc(F)cc1`, the cell count is reported as 1080 cells and the z-score is reported as -0.04 (inactive). In the case of `Cc1ccc(NNC(=O)C2CCC2)cc1C`, the cell count is reported as 1450 cells and the z-score is reported as -0.26 (inactive). For `O=S(=O)([N-]c1nc2ccccc2nc1-[n+]1ccc(Cc2ccccc2)cc1)c1ccc(Br)s1`, the cell count was 1020 cells and the z-score was -0.15 (inactive). In the case of `O=S(=O)(NC(=S)Nc1ccccc1)c1ccc(F)cc1`, the cell count is reported as 1080 cells and the z-score is reported as -0.63 (inactive). For `CC(C)CN(CC(C)C)CC(O)CN(c1ccccc1)S(=O)(=O)c1ccccc1[N+](=O)[O-]` (stereo not drawn), the cell count was 1100 cells and the z-score was -1.15 (inactive). In the case of `Cc1cc(/C=N/Nc2ccc([N+](=O)[O-])cn2)c(C)n1-c1cccc(C(=O)O)c1`, the cell count is reported as 1080 cells and the z-score is reported as -0.44 (inactive). In the case of `Cn1ccc(NC(=O)Nc2ccc(Cl)cc2)n1`, the cell count is reported as 1320 cells and the z-score is reported as 0.16 (inactive). In the case of `CCc1cc(C(=O)OC)c(NC(=O)CC2Sc3ccc(C(F)(F)F)cc3NC2=O)s1` (stereo not drawn), the cell count is reported as 1330 cells and the z-score is reported as 3.33 (active). For `O=C(Cc1cccc2ccccc12)NCCC1=CCCCC1`, the cell count was 1280 cells and the z-score was -0.27 (inactive). With `COc1ccc(C(=O)C2CCCN(C(=O)c3cc4nc(C)cc(C)n4n3)C2)cc1F` (stereo not drawn) the cell count was 1470 cells and the z-score was -0.02 (inactive). In the case of `CCCCSc1nnc2c(n1)OC=Nc1ccccc1-2`, the cell count is reported as 1140 cells and the z-score is reported as -0.42 (inactive). With `CCOc1c2ccc(C(=O)NCc3ccc4c(c3)OCO4)cc2nn1C` the cell count was 1870 cells and the z-score was 0.4 (inactive). For `COc1ccccc1CNC(=O)CCn1c(=O)sc2ccccc21`, the cell count was 1300 cells and the z-score was -0.13 (inactive). In the case of `Cc1nn(-c2ccccc2)c(C)c1NC(=O)COc1ccc(Cl)cc1Cl`, the cell count is reported as 1470 cells and the z-score is reported as 1.23 (inactive). For `Cc1ccc(NC(=S)N2CCCC(c3ccccc3)=N2)cc1`, the cell count was 1540 cells and the z-score was -0.41 (inactive). For `Cc1ccc(C(=O)N/C(=C\c2ccco2)C(=O)N2CCSCC2)cc1C`, the cell count was 1360 cells and the z-score was -0.32 (inactive). With `CCCN(CCC)CC(O)COc1ccccc1C(=O)Nc1ccccc1` (stereo not drawn) the cell count was 1020 cells and the z-score was -0.54 (inactive). With `CC1=NNC(=O)C1CC(=O)N/N=C/c1ccncc1` (stereo not drawn) the cell count was 1010 cells and the z-score was 1.19 (inactive). In the case of `CCOC(=O)C1=C(CN2CCCCCC2)NC(=O)NC1c1cccc([N+](=O)[O-])c1` (stereo not drawn), the cell count is reported as 1200 cells and the z-score is reported as 0.23 (inactive). For `CN(C)/C=C1/Nc2ccccc2C1=O`, the cell count was 636 cells and the z-score was 4.71 (active). With `CN1CCN(C(=O)/C(=C\c2ccc3c(c2)OCO3)NC(=O)c2cccs2)CC1` the cell count was 1300 cells and the z-score was 0.04 (inactive). In the case of `COc1ccc(Cc2nnc(NC(=O)Cc3cccs3)s2)cc1`, the cell count is reported as 1270 cells and the z-score is reported as 3.48 (active). For `CN1CCN(C(=O)/C(=C\c2cccs2)NC(=O)c2cccs2)CC1`, the cell count was 1240 cells and the z-score was 6.06 (active). In the case of `COc1c(C=O)c(CCN(C)C(=O)c2ccc(F)cc2)cc2c1OCO2`, the cell count is reported as 1010 cells and the z-score is reported as 0.62 (inactive). For `Cc1ccccc1NC(=S)NNC(=O)c1cccc(Br)c1`, the cell count was 1120 cells and the z-score was 0.03 (inactive). In the case of `CCOc1cc2c(cc1OCC)C(C(=O)O)C(c1ccc(OC)c(O)c1)N(C)C2=O` (stereo not drawn), the cell count is reported as 1550 cells and the z-score is reported as 0.1 (inactive). In the case of `CCc1cccc(CC)c1NC(=S)Nc1ccc2cn[nH]c2c1`, the cell count is reported as 1180 cells and the z-score is reported as -0.06 (inactive). In the case of `COc1ccc(NC(=O)CCN2C(=O)/C(=C/c3ccc4c(c3)OCO4)SC2=S)cc1`, the cell count is reported as 965 cells and the z-score is reported as -0.34 (inactive). For `CN1CCN(CCNC(=O)Nc2ccc([N+](=O)[O-])cc2)CC1`, the cell count was 1230 cells and the z-score was 0.23 (inactive). For `O=C(Cn1c(N2CCN(C/C=C/c3ccccc3)CC2)nc2ccccc21)c1ccccc1`, the cell count was 1150 cells and the z-score was -0.35 (inactive). With `Cc1nc(Cl)c(C#N)c2c1CCCC2` the cell count was 1110 cells and the z-score was 0.33 (inactive). For `CC(=O)N(OCc1ccc(OC(C)C)c(Cl)c1)C(C)=O`, the cell count was 1050 cells and the z-score was -0.14 (inactive). With `O=C(COC(=O)CNC(=O)c1ccco1)Nc1ccc(F)cc1` the cell count was 1320 cells and the z-score was -0.26 (inactive). For `O=C(CSc1nc2ccccc2s1)Nc1ccc(C(=O)O)cc1`, the cell count was 1290 cells and the z-score was 0.75 (inactive). In the case of `O=C(CSc1nnc(-c2ccc(NS(=O)(=O)c3ccccc3)cc2)o1)NCC1CCCO1` (stereo not drawn), the cell count is reported as 1210 cells and the z-score is reported as 0.05 (inactive).
